Measurements reported in PubChem BioAssay AID1159580 (chemical genetic matrix, 2015).
Several values for one entry are separate records, joined by “and”; a condition that tells them apart may be missing. Identical values can stand only once. Out of some 5,500 compounds screened, about 2,000 (36%) were called active. Not shown: some 18% with an inconclusive outcome. Cut-off read from the data, not from the text of the source: active = normalized growth mostly below about 0.91 (no sharp cut-off); inconclusive = no clear call, values can overlap the other calls; inactive = mostly above about 0.92. The list shows a part of the results.

Test: chemical genetic growth profiling, strain panel (AID 1159580);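 note: tested at 20 µM; growth read once vehicle control cultures reached saturation at 30 °C; 1 = growth at the plate median or of vehicle wells; lower values mean less growth of the strain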
Details: S. cerevisiae deletion strains, growth OD

Measured: normalized growth

O=C(O)c1cc(O)c2c(c1)[C@@H]([C@H]1c3cc(C(=O)O)cc(O)c3C(=O)c3c(O[C@H]4O[C@H](CO)[C@@H](O)[C@H](O)[C@H]4O)cccc31)c1cccc(O[C@H]3O[C@H](CO)[C@@H](O)[C@H](O)[C@H]3O)c1C2=O
inactive: locus YAL013W, strain DEP1, active compounds read low 1.02 | locus YAL021C, strain ccr4, active compounds read low 0.983 | locus YAL026C, strain drs2, active compounds read low 1.01 | locus YAL030W, strain snc1, active compounds read low 1.02 | locus YBL061C, strain skt5, active compounds read low 1.01 | locus YBR009C, strain hhf1, active compounds read low 1.04 | locus YBR021W, strain FUR4, active compounds read low 1.02 | locus YBR023C, strain chs3, active compounds read low 1.02 | locus YBR171W, strain sec66, active compounds read low 1.02 | locus YBR229C, strain ROT2, active compounds read low 1.01 | locus YBR231C, strain swc5, active compounds read low 1.02 | locus YBR279W, strain paf1, active compounds read low 1.01 | locus YCL011C, strain gbp2, active compounds read low 1.02 | locus YCL016C, strain dcc1, active compounds read low 1.02 | locus YCL029C, strain bik1, active compounds read low 1 | locus YCL061C, strain MRC1, active compounds read low 0.987 | locus YCL069W, strain vba3, active compounds read low 1.01 | locus YCR088W, strain abp1, active compounds read low 1.02 | locus YDL005C, strain med2, active compounds read low 1 | locus YDL035C, strain GPR1, active compounds read low 1.02 | locus YDL040C, strain nat1, active compounds read low 1.04 | locus YDL074C, strain BRE1, active compounds read low 1.04 | locus YDL101C, strain DUN1, active compounds read low 1.01 | locus YDL134C, strain PPH21, active compounds read low 1.01 | locus YDL185W, strain tfp1, active compounds read low 1.01 | locus YDL192W, strain arf1, active compounds read low 0.995 | locus YDR001C, strain nth1, active compounds read low 1.04 | locus YDR069C, strain doa4, active compounds read low 1.01 | locus YDR101C, strain arx1, active compounds read low 0.98 | locus YDR137W, strain rgp1, active compounds read low 0.953 | locus YDR150W, strain NUM1, active compounds read low 1.02 | locus YDR159W, strain sac3, active compounds read low 1.02 | locus YDR162C, strain NBP2, active compounds read low 1.02 | locus YDR297W, strain sur2, active compounds read low 1.02 | locus YDR318W, strain mcm21, active compounds read low 1.01 | locus YDR334W, strain swr1, active compounds read low 1.05 | locus YDR335W, strain msn5, active compounds read low 1.02 | locus YDR388W, active compounds read low 1 | locus YDR392W, strain spt3, active compounds read low 0.93 | locus YDR502C, strain sam2, active compounds read low 0.995 | locus YEL003W, strain gim4, active compounds read low 1.02 | locus YEL061C, strain CIN8 (second series), active compounds read low 1.05 | locus YEL061C, strain CIN8, active compounds read low 1.01 | locus YER015W, strain faa2, active compounds read low 1.01 | locus YER016W, strain bim1, active compounds read low 1.02 | locus YER110C, active compounds read low 1 | locus YER155C, strain BEM2 (second series), active compounds read low 1.01 | locus YER155C, strain BEM2, active compounds read low 1.01 | locus YER167W, strain BCK2, active compounds read low 1.01 | locus YFR010W, strain ubp6, active compounds read low 1.02 | locus YGL078C, strain dbp3, active compounds read low 0.993 | locus YGL086W, strain mad1, active compounds read low 1 | locus YGL167C, strain pmr1, active compounds read low 1.03 | locus YGL173C, strain kem1, active compounds read low 1.02 | locus YGL227W, strain vid30, active compounds read low 1.05 | locus YGL240W, strain doc1, active compounds read low 0.989 | locus YGL248W, strain PDE1, active compounds read low 1.02 | locus YGL253W, strain hxk2, active compounds read low 1.02 | locus YGR135W, strain pre9, active compounds read low 1.01 | locus YGR252W, strain gcn5, active compounds read low 0.949 | locus YHR013C, strain ard1, active compounds read low 1.06 | locus YHR027C, strain rpn1, active compounds read low 1.05 | locus YHR030C, strain SLT2, active compounds read low 1.01 and 0.986 | locus YHR079C, strain IRE1 (second series), active compounds read low 1 | locus YHR079C, strain IRE1, active compounds read low 0.981 | locus YHR094C, strain hxt1, active compounds read low 0.999 | locus YHR129C, strain ARP1, active compounds read low 1.01 | locus YHR142W, strain chs7, active compounds read low 1.09 | locus YHR200W, strain rpn10, active compounds read low 0.991 | locus YIL066C, strain RNR3, active compounds read low 1.02 | locus YIL073C, strain SPO22, active compounds read low 1.06 | locus YIL125W, strain kgd1, active compounds read low 1 | locus YIR030C, strain dcg1, active compounds read low 0.999 | locus YJL092W, strain hpr5, active compounds read low 1.01 | locus YJL095W, strain BCK1, active compounds read low 1.03 and 0.978 | locus YJL129C, strain trk1, active compounds read low 1.04 | locus YJL134W, strain LCB3, active compounds read low 1.02 | locus YJL154C, strain vps35, active compounds read low 1.02 | locus YJL164C, strain tpk1, active compounds read low 1 | locus YJL166W, strain qcr8, active compounds read low 0.958 | locus YJL168C, strain set2, active compounds read low 1.02 | locus YJL187C, strain SWE1 (second series), active compounds read low 1.02 | locus YJL187C, strain SWE1, active compounds read low 1.01 | locus YJR043C, strain POL32, active compounds read low 1
active: locus YDR195W, strain ref2 1.17 [resistant] | locus YEL037C, strain rad23, active compounds read low 1.09 [resistant] | locus YJL095W, strain BCK1 (second series), active compounds read low 1.12 [resistant]
